From PubChem BioAssay (NCATS)
Inconclusive results are not listed. Calls of active or inactive are those of the source. Unless noted, calls follow the shape of the dose curve; as a rule, active = well fitted curve in the direction sought with a large enough effect; inconclusive = small, poorly fitted or top-dose-only effect, or another doubt; inactive = no such curve, though single readings can be large; an effect the other way counts as inactive or inconclusive.

Legend:
[1] = AP1 Signaling Pathway (AID 357; active = well fitted curve in either direction with a large enough effect, not every such curve was filed as active; also: % is scaled to controls: 0 for no effect and ±100 for the full control effect)
In short: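 ME-180 cells with beta-lactamase reporter under AP-1 response element, stimulated with EC50 EGF; compounds tested in titration series, 5 h at 37 °C. CCF4 substrate added 2.5 h at room temperature; 460/530 nm emission ratio gave %activity and AC50.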

[2] = NFAT Signaling Pathway (AID 444; active = well fitted curve in either direction with a large enough effect, not every such curve was filed as active;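 also: carbachol stimulus at about its EC50 of 1 µM final; % is scaled to controls: 0 for no effect and ±100 for the full control effect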); conditions: Jurkat NFAT-bla M1, carbachol, beta-lactamase ratio, 5 h; at 17.2 µM (top of the series)
In short: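 Read-out: CCF4 FRET ratio (460 nm/530 nm) after 1 h RT dye loading, used for %activity and AC50 from titration series. Cells: Jurkat NFAT-β-lactamase/M1 line, treated with compound plus 1 uM carbachol for 5 h, 37 °C.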

[3] = Stat Signaling Pathway (AID 446; active = well fitted curve in either direction with a large enough effect, not every such curve was filed as active;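 also: ME-180 cervical cancer cells given 40 pM IL-6 alongside compound; SIE-controlled beta-lactamase reporter measured as 460/530 nm FRET emission ratio; % is scaled to controls: 0 for no effect and ±100 for the full control effect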)
In short: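 FRET read-out (405 nm excitation, 460/530 nm emission) of a beta-lactamase reporter under a STAT-inducible element in ME-180 cervical carcinoma cells. Cells with compound receive 40 pM IL-6 for 5 h. Values are normalised to AC90 stimulation and AC90 JAK-inhibitor controls.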

[4] = biological target: Glucocorticoid receptor (Homo sapiens) (UniProt P04150); experiment: GR-GFP Redistribution (AID 450;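 active = compounds whose dose series gives a full or clear partial fitted curve of increased nuclear translocation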; also: potency is read from the fitted curve at half-maximal effect); conditions: U2OS GR-GFP nuclear translocation, laser cytometry, 2 h
[5] = biological target: Glucocorticoid receptor (Homo sapiens) (UniProt P04150); experiment: GR-EFC Redistribution (AID 451; calls by dose curve; also: potency is read from the fitted curve at half-maximal effect); conditions: CHO-K1 GR-EFC translocation, beta-gal luminescence, 2 h
In short: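 Translocation of GR-ED fusion to nuclear EA restores b-gal, read by luminescence after 1 h room-temperature detection. Engineered CHO-K1 biosensor cells, 1,000/well, exposed 2 h at 37 C to titrations up to 46 uM final.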

[6] = biological target: Mitogen-activated protein kinase 10 (Mus musculus) (UniProt Q61831); experiment: JNK3 AlphaScreen Assay (AID 530; active = well fitted curve in either direction with a large enough effect, not every such curve was filed as active;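 also: kinase came from lysate of stimulated human HepG2 cells; signal reports phosphorylation of biotinylated GST-cJun 1-79 at Ser73 with 10 µM ATP; % is scaled to controls: 0 for no effect and ±100 for the full control effect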)
In short: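 Kinase buffer: 20 mM Tris-HCl pH 7.6, 10 mM MgCl2, 1 mM DTT, 0.1 mM Na3VO4, 0.01% Tween-20; ATP 10 uM. Substrate biotin-GST-cJun(1-79), enzyme from activated HepG2 lysates. Detection by Ser73 phospho-antibody AlphaScreen.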

[7] = biological target: 3',5'-cyclic-AMP phosphodiesterase 4B (Homo sapiens) (UniProt Q07343); experiment: qHTS Assay for Inhibitors of PDE-IV (AID 607; active = well fitted activation curve with a large enough effect in the main read-out, with a control signal flat, not every such curve was filed as active; also: % of control where 0% means no effect)
In short: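 Cell-based read-out of cAMP via a modified cyclic nucleotide-gated channel and membrane potential dye (535/590 nm) in HEK293 cells expressing PDE4 endogenously. Compounds tested up to 22.9 uM final; 100 uM RO 20-1724 reference.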

[8] = qHTS Assay for Lipid Storage Modulators (AID 1519; calls by dose curve); conditions: Drosophila S3 cells, BODIPY lipid droplet/cell ratio, laser cytometry, cells loaded with oleic acid
In short: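 Cells seeded at 5,000 per well were treated with compounds over a concentration series and loaded with oleic acid (400 uM, as added). Lipid droplet fluorescence (488 nm excitation, 500-530 nm channel) was read by laser-scanning cytometry and normalized to 20 uM Triacsin C.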

[9] = biological target: Ubiquitin carboxyl-terminal hydrolase 1 (Homo sapiens) (UniProt O94782); experiment: Inhibitors of USP1/UAF1: Pilot qHTS (AID 504865);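 also: rhodamine fluorescence freed from ubiquitin-rhodamine substrate followed over time; top concentration of the series differs between compounds; % is scaled to controls: 0 for no effect and ±100 for the full control effect; nearly all actives have a fitted effect of over 35% in size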
In short: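 Kinetic fluorescence assay: 1nM USP1/UAF1, 15 min compound preincubation, then 150nM Ub-Rho; 480/540 nm.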

[10] = biological target: Luciferin 4-monooxygenase (Photinus pyralis) (UniProt P08659); experiment: Biochemical firefly luciferase enzyme assay for NPC (AID 624030);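 also: purified P. pyralis luciferase at 10 nM with luciferin and ATP substrate; 0% = DMSO and -100% = full luciferase inhibition by PTC124 control; nearly all actives have a fitted effect of over 70% in size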
In short: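 Direct inhibition of firefly luciferase enzyme (10 nM final, 50 mM Tris Acetate) assessed by luminescence within 5 minutes. Percent activity scaled between DMSO and PTC124 positive control, with concentration-effect curves classified by fit quality and response.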

[11] = biological target: Cytochrome P450 3A4 (Homo sapiens) (UniProt P08684); experiment: qHTS Assay for Activators of Cytochrome P450 3A4 (AID 885); also: nearly all actives have a fitted effect of over 65% in size
In short: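 Luminescent readout of luciferin formed from 25 uM Luciferin-PPXE (KM level) by 20 nM CYP3A4 in 200 mM KPO4, with 60 min NADPH-driven reaction at room temperature after 10 min compound exposure. Ketoconazole (57 uM) defined 100% inhibition.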

[12] = biological target: ATP-dependent 6-phosphofructokinase (Trypanosoma brucei brucei) (UniProt O15648); experiment: qHTS Assay to Find Inhibitors of T. brucei phosphofructokinase: hit validation (AID 492961)
In short: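 ADP-Glo luminescence read-out of ADP formed by 1.25 nM PFK from 0.1 mM ATP and 0.5 mM F6P (TEA pH 8.0, 45 min, RT). Compounds titrated; activity normalized to no-enzyme and full-enzyme controls.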

[13] = S16 Schwann cell viability assay (CellTiter-Glo assay) (AID 624031);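 also: native untransfected S16 rat Schwann cells; cellular ATP luminescence as a viability measure; plate controls were DMSO-treated cells for no effect and cell-free wells for full effect; nearly all actives have a fitted effect of over 70% in size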
In short: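 Rat S16 Schwann cells without reporter constructs received compound or DMSO for 24 h at 37 °C under 5% CO2. Cellular ATP was then quantified by CellTiter-Glo luminescence, with vehicle wells defined as 0% activity and cell-free wells as reference.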

[14] = S16 Schwann cell PMP22 intronic element firefly luciferase assay (AID 624032);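 also: plate controls were DMSO for no effect and PTC124 positive control mean for full effect; nearly all actives have a fitted effect of over 30% in size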
In short: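 Luciferase reporter of PMP22 intronic-element expression in stably transfected S16 rat Schwann cells, read by ONE-Glo luminescence after 24 h compound exposure at 37 C. Activity scaled between DMSO (0%) and positive-control PTC124; concentration-effect curves quality-classified.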

[15] = qHTS profiling for inhibitors of Plasmodium falciparum proliferation (AID 504749);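 also: 0% = DMSO vehicle and full inhibition = artemisinin control; nearly all actives have a fitted effect of over 60% in size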; conditions: P. falciparum in erythrocytes, SYBR Green DNA, 72 h, at 12.8 µM (top of the series)
In short: (§1)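 In a 72 h erythrocytic culture (37 C, humidified, 5% CO2) at 2.5% hematocrit and 0.3% starting parasitemia, compounds were tested; SYBR Green I in detergent lysis buffer stained parasite DNA overnight.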

3D7 = experiment: as above; conditions: P. falciparum in erythrocytes, SYBR Green DNA, 72 h; series mostly up to 28.7 µM
In short: as §1

CP262 = experiment: as above; conditions: P. falciparum in erythrocytes, SYBR Green DNA, 72 h; series mostly up to 28.7 µM
In short: as §1

ECU = experiment: as above; conditions: P. falciparum in erythrocytes, SYBR Green DNA, 72 h; series mostly up to 28.7 µM
In short: as §1

HB3 = experiment: as above; conditions: P. falciparum in erythrocytes, SYBR Green DNA, 72 h; series mostly up to 28.7 µM
In short: as §1

[16] = biological target: Cytochrome P450 1A2 (Homo sapiens) (UniProt P05177); experiment: p450-cyp1a2 (AID 410; calls by dose curve;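 also: -100% = full effect of reference inhibitor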)
In short: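 20nM CYP1A2, 100uM Luciferin-ME (=Km), 100mM KPO4; cpd 10 min RT; +NADPH regen, 60 min RT; stop/detect 20 min; luminescence. Normalized to furafylline 57 uM = full inhibition.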

[17] = measured here: cell count channel max response
[18] = measured here: lipid channel max response

Chain of Glucocorticoid receptor (Homo sapiens) (P04150 whole entry, looked up, the tested form may be a part): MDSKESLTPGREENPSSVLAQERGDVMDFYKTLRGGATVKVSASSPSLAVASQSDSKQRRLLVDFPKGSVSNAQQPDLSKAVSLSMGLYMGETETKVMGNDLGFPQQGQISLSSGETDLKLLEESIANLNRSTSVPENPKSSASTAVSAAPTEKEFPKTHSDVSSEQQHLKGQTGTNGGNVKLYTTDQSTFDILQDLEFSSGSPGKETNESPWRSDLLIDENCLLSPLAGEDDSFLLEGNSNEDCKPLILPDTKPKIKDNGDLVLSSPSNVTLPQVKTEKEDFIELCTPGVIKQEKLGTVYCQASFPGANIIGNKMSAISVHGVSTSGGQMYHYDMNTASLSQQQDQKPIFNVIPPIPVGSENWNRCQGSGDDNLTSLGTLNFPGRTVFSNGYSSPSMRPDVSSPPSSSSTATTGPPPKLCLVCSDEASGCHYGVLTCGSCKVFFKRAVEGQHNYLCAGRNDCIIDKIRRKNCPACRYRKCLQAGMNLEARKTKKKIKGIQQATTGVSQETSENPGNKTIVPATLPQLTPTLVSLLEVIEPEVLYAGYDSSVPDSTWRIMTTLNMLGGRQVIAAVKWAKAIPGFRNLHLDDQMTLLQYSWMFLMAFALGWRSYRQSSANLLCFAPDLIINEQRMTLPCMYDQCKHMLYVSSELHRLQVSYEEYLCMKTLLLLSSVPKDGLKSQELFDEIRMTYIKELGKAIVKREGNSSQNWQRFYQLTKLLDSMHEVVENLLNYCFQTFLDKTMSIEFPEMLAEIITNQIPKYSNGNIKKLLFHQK
Chain of 3',5'-cyclic-AMP phosphodiesterase 4B (Homo sapiens) (Q07343 whole entry, looked up): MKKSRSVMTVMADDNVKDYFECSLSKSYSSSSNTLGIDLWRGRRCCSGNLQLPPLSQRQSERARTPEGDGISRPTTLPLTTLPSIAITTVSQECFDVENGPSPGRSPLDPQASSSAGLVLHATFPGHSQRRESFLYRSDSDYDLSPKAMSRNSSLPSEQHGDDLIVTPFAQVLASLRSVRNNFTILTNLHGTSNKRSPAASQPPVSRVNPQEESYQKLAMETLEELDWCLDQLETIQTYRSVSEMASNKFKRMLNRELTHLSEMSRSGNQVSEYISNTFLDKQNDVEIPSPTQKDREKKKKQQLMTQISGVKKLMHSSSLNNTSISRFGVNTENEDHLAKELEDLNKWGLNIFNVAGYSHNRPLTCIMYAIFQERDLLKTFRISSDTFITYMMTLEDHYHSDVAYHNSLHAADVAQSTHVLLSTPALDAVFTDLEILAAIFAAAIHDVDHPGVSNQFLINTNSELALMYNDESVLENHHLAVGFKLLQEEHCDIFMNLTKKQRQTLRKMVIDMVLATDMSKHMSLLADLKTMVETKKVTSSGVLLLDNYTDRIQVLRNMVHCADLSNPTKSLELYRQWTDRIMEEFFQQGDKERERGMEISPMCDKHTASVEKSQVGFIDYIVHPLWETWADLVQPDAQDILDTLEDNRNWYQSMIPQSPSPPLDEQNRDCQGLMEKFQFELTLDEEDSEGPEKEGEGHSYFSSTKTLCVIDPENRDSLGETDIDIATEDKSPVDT
Chain of ATP-dependent 6-phosphofructokinase (Trypanosoma brucei brucei) (O15648 whole entry, looked up): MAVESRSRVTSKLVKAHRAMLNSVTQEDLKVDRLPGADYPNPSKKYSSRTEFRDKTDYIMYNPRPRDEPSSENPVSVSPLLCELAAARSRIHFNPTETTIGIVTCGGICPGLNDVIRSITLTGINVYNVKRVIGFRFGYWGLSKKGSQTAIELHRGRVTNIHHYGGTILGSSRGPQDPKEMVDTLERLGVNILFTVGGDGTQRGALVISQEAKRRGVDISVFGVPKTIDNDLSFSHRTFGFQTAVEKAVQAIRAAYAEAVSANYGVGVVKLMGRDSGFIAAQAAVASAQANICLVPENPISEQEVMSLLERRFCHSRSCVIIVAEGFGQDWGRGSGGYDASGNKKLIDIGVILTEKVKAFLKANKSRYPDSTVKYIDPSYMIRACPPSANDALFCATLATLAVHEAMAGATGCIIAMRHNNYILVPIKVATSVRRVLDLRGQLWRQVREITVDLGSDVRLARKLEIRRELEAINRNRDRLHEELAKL
Chain of Ubiquitin carboxyl-terminal hydrolase 1 (Homo sapiens) (O94782 whole entry, looked up): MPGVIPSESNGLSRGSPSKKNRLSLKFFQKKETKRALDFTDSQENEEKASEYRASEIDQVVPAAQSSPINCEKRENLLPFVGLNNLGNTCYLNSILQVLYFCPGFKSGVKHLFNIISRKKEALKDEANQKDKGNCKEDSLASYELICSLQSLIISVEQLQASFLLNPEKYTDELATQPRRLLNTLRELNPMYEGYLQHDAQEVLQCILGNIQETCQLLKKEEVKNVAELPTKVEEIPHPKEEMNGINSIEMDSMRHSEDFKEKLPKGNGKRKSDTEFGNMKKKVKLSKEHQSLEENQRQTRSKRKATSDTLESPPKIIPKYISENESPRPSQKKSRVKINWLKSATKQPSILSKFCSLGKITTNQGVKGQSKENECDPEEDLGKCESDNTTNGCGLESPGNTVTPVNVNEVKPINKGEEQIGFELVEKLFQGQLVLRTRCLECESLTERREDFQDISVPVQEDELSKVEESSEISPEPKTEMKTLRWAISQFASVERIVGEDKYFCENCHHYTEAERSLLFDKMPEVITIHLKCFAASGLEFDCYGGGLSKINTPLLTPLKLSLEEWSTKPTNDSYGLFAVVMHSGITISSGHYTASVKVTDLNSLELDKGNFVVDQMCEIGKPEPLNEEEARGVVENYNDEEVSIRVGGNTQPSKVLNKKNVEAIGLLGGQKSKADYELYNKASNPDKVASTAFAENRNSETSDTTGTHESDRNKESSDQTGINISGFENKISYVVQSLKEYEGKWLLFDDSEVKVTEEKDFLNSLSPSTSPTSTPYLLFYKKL
Chain of Luciferin 4-monooxygenase (Photinus pyralis) (P08659 whole entry, looked up): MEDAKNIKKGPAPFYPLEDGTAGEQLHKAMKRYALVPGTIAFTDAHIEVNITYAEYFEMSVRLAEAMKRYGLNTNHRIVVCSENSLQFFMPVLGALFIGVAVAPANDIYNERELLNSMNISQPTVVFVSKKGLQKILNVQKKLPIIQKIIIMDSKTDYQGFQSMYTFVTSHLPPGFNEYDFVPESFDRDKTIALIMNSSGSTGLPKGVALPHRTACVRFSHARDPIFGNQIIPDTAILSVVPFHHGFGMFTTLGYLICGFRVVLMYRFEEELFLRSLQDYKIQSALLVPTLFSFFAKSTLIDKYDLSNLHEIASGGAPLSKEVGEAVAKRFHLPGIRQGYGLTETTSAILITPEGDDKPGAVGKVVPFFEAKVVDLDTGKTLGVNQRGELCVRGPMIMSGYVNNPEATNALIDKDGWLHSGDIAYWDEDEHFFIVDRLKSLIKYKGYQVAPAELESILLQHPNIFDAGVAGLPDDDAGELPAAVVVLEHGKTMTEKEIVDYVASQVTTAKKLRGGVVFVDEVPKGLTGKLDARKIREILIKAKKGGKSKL
Chain of Cytochrome P450 3A4 (Homo sapiens) (P08684 whole entry, looked up): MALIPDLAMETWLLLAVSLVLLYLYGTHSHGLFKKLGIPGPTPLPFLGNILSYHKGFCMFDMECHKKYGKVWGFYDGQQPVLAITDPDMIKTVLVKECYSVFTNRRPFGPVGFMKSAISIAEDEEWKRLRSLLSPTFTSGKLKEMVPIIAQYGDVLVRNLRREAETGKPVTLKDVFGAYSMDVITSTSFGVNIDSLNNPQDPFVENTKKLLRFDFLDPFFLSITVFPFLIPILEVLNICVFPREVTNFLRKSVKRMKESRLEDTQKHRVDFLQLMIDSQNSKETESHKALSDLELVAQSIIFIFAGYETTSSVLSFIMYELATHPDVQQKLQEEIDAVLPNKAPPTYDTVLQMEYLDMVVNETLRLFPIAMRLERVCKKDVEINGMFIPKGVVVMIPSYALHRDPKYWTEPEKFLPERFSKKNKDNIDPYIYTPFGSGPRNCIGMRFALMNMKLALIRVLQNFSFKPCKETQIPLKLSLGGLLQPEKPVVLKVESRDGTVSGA
Chain of Cytochrome P450 1A2 (Homo sapiens) (P05177 whole entry, looked up): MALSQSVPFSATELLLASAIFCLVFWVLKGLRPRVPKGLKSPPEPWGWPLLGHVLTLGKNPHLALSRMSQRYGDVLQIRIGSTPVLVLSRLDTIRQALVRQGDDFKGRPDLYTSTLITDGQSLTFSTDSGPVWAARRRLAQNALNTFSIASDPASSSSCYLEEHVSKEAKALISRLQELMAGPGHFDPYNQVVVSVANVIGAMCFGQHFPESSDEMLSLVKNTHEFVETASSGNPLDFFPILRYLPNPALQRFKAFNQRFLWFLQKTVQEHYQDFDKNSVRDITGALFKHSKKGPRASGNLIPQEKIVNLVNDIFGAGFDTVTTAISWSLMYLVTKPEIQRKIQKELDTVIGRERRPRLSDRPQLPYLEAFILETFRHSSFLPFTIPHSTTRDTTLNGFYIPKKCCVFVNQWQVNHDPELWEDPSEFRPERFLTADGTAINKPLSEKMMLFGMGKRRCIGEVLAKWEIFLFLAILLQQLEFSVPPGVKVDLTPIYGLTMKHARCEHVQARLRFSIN

CC(=O)N[C@@H]1CCSC1=O
-9.82%: max response [8, 17]
-4.81%: max response [8, 18]
inactive: outcome [1] | activity change, negative = inhibition [2] -13% | outcome [3] | Potency [4] > 20.6 µM | Potency [5] > 20.6 µM | outcome [6] | Potency [7] | activity change, negative = inhibition ([8]; at 25.7 µM (top of the series)) 1.07% | Potency [9] | Potency [10]

C#C[C@@]1(O)CC[C@@H]2[C@@H]3CCC4=CC(=O)CC[C@@]4(C)[C@H]3CC[C@]21C
-8.16%: max response [8, 17]
active: Potency [4] 0.155 µM
-11.2%: max response [8, 18]
inactive: outcome [1] | activity change, negative = inhibition [2] -15.1% | outcome [3] | Potency [5] > 20.6 µM | outcome [6] | Potency [7] | activity change, negative = inhibition ([8]; at 25.7 µM (top of the series)) -1.74%

C=C1C/C(=C\C)C(=O)O[C@@H]2CCN3CC=C(COC(=O)[C@@]1(C)O)[C@H]23
8.7%: max response [8, 17]
inactive: outcome [1] | activity change, negative = inhibition [2] -7.46% | outcome [3] | Potency [4] > 20.6 µM | Potency [5] > 20.6 µM | outcome [6] | Potency [7] | Potency [11] | activity change, negative = inhibition ([8]; at 25.7 µM (top of the series)) 1.53% | Potency [9]
10.5%: max response [8, 18]

CCN[C@]1(c2cccs2)CCCCC1=O
inactive: outcome [1] | activity change, negative = inhibition [2] -19.9% | outcome [3] | Potency [4] > 20.6 µM | Potency [5] > 20.6 µM | outcome [6] | Potency [7] | activity change, negative = inhibition ([8]; at 25.7 µM (top of the series)) 0.601% | Potency [12] | Potency [10] | Potency [13] | Potency [14] | activity, negative = inhibition ([15]; parasite line A) -1.5% | activity, negative = inhibition ([15]; parasite line B) -1.41% | Potency (3D7) | Potency (CP262) | Potency (ECU) | Potency (HB3)
-13.4%: max response [8, 17]
-12.8%: max response [8, 18]

CN1[C@@H]2CC[C@H]1CC(O)C2 (stereo partly drawn)
inactive: Potency [16] | activity change, negative = inhibition [2] -15.4% | outcome [3] | outcome [6] | activity change, negative = inhibition ([8]; at 25.7 µM (top of the series)) -5.91% | Potency [9]
-19.1%: max response [8, 17]
-25.1%: max response [8, 18]

C[C@H]1[C@@H](O)[C@@H](C)/C=C\C=CCC\C=C/C=C\C=C/C=C[C@@H](O[C@H]2O[C@@H](C)[C@@H](O)[C@@H](N)[C@@H]2O)C[C@@H]2O[C@@](O)(C[C@@H](O)[C@H]2C(=O)O)C[C@@H](O)[C@@H](O)CC[C@@H](O)C[C@@H](O)C[C@@H](O)CC(=O)O[C@H]1C
inactive: outcome [1] | activity change, negative = inhibition [2] 1.26% | outcome [3] | outcome [6] | Potency [7] | activity change, negative = inhibition ([8]; at 25.7 µM (top of the series)) -0.591%
5.63%: max response [8, 17]
6.3%: max response [8, 18]

C=C1[C@@H]2C[C@@]3([C@H]1O)[C@H]1C[C@@H]4[C@@]5(C)CC[C@H](O)[C@]4([C@H]1N(CC)C5)[C@H]3C[C@H]2O
inactive: outcome [1] | activity change, negative = inhibition [2] -13% | outcome [3] | Potency [4] > 20.6 µM | Potency [5] > 20.6 µM | outcome [6] | Potency [7] | activity change, negative = inhibition ([8]; at 25.7 µM (top of the series)) -1.27% | Potency [9]
-11.5%: max response [8, 17]
-13.2%: max response [8, 18]

CC(=O)OCC(=O)[C@@H]1CC[C@H]2[C@H]3CC[C@H]4C[C@@H](O)CC[C@]4(C)[C@@H]3C(=O)C[C@@]12C
-23.1%: max response [8, 17]
inactive: outcome [1] | outcome [3] | Potency [4] > 20.6 µM | Potency [5] > 20.6 µM | activity change, negative = inhibition ([8]; at 25.7 µM (top of the series)) -5.39% | Potency [12] | Potency [9] | Potency [10] | Potency [13] | Potency [14] | activity, negative = inhibition ([15]; parasite line A) 5.9% | activity, negative = inhibition ([15]; parasite line B) 17.2% | Potency (3D7) | Potency (CP262) | Potency (ECU) | Potency (HB3)
-26.2%: max response [8, 18]

CN(C)C(=O)Oc1cc(OC(=O)N(C)C)cc([C@@H](O)CNC(C)(C)C)c1
2.58%: max response [8, 17]
0.267%: max response [8, 18]
inactive: outcome [1] | activity change, negative = inhibition [2] -23.9% | outcome [3] | Potency [4] > 20.6 µM | Potency [5] > 20.6 µM | outcome [6] | Potency [7] | activity change, negative = inhibition ([8]; at 25.7 µM (top of the series)) -0.844% | Potency [12] | Potency [9] | Potency [10] | Potency [13] | Potency [14] | activity, negative = inhibition ([15]; parasite line A) 1.47% | activity, negative = inhibition ([15]; parasite line B) -2.95% | Potency (3D7) | Potency (CP262) | Potency (ECU) | Potency (HB3)

c1ccc2c(c1)[nH]c1cnccc12
inactive: outcome [1] | activity change, negative = inhibition [2] 25.7% | outcome [3] | activity change, negative = inhibition ([8]; at 57.5 µM (top of the series)) 0.155%
-9.28%: max response [8, 17]
-6.47%: max response [8, 18]

CN[C@@H](C)[C@H]1CC[C@@H](N)[C@@H](O[C@@H]2[C@@H](O)[C@@H](O[C@H]3OC[C@@](C)(O)[C@@H](NC)[C@@H]3O)[C@H](N)C[C@@H]2N)O1 (tested in a mixture with another compound)
inactive: outcome [1] | outcome [3] | Potency [7] | activity change, negative = inhibition ([8]; at 25.7 µM (top of the series)) -2.96% | Potency [12] | Potency [9] | Potency [10] | Potency [13] | Potency [14] | activity, negative = inhibition ([15]; parasite line A) 3.71% | Potency (3D7) | Potency (CP262) | Potency (ECU) | Potency (HB3)
-11.6%: max response [8, 18]
-4.43%: max response [8, 17]

COP(=O)(OC)[C@@H](O)C(Cl)(Cl)Cl
inactive: outcome [1] | activity change, negative = inhibition [2] -11.8% | outcome [3] | Potency [4] > 20.6 µM | Potency [5] > 20.6 µM | outcome [6] | Potency [7] | activity change, negative = inhibition ([8]; at 25.7 µM (top of the series)) -2.04% | Potency [9]
2.5%: max response [8, 18]
5.96%: max response [8, 17]
